The results in this text go back to PubChem BioAssay AID2685 (National Center for Advancing Translational Sciences (NCATS), 2010).

About 2,100 (0.66%) of roughly 320,000 compounds were called active. Not shown: some 53% with an inconclusive outcome. Calls follow the shape of the dose curve; as a rule, active = well fitted inhibition curve with a large enough effect in the signal ratio, with a control signal flat (not every such curve was filed as active); inconclusive = small, poorly fitted or top-dose-only effect, or effect the other way, or a change in a side signal; inactive = flat fitted curve, though single readings scatter; the % refers to the signal ratio. Only a selection was taken, and actives are over-represented in it overall.
Potency is read from the fitted curve at half-maximal effect.

This assay in a line: qHTS Assay for Lipid Storage Modulators in Drosophila S3 Cells.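 As to cell number change: cells counted by Cell Tracker Red CMTPX staining in the red channel.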 As to lipid storage change, negative = inhibition: % is scaled to controls: 0 for no effect and ±100 for the full control effect. The following applies: BODIPY lipid droplet fluorescence, 18-24 h, cells fed with added oleic acid; cell number change: measured here: cell count max response; series mostly up to 46.1 µM. The method, boiled down: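 Drosophila S3 cells loaded with oleic acid (400 uM, as added) and compounds at several concentrations; lipid droplets imaged by 488-nm laser-scanning cytometry, 500–530 nm intensity and object ratio to cell channel. Percent activity normalized to 20 uM Triacsin C.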
On the technique in general: Quantitative high-throughput screening tests each substance at several concentrations.
For `Cc1cc(C)cc(N2CC(C(=O)Nc3cc(C)on3)CC2=O)c1` (stereo not given), the Potency entry was “inactive” and the cell number change was determined as -8.97%.
Take `Cc1cc(C)cc(N(CC(=O)NC2CCCC2)C(=O)c2csnn2)c1`: the Potency result was “inactive” and the cell number change is 20%.
The corresponding values for `COc1ccccc1N(CC(=O)NCc1ccc(F)cc1)C(=O)CCC(=O)Nc1nccs1` are “inactive” and -10.4%.
As to `C/C(=N\NC(=O)c1nn(C)c(C)c1Br)c1ccc(NC(=O)C2CCCC2)cc1`, the Potency entry was “inactive” and the cell number change is -25.5%.
With `CCCNC(=O)Cn1c(=O)/c(=C\c2ccc(-c3cccc([N+](=O)[O-])c3)o2)s/c1=C\C(=O)C(C)(C)C`, the Potency result was “inactive” and the cell number change is 0.916%.
In the case of `Cc1nnsc1C(=O)NC1CCCc2c1cnn2-c1ccccc1F` (stereo not given), the Potency was 4.11 µM (active).
In the case of `COc1ccc(OC)c(C(=O)CSc2nnc(Cc3cccs3)n2C)c1`, the Potency entry is “inactive” and the cell number change came to -18.3%.
The corresponding values for `CCn1c(=O)c(C(=O)Nc2ccccc2C)c(O)c2ccccc21` are “inactive” and 4.59%.
The like results for `COc1ccc(CCNS(=O)(=O)c2ccc([N+](=O)[O-])cc2)cc1OC` were, in that order, “inactive” and 0.785%.
The corresponding values for `CCCCCCCCOC(=O)CCn1[nH]c(=O)c2ccccc2c1=O` are “inactive” and -16.3%.
Take `CCCC(=O)Nc1cccc(Oc2ccc3c(c2)C(=O)NC3=O)c1`: the Potency was 1.46 µM (active) and the cell number change amounted to -28.1%.
In the case of `O=C(Nc1cccc([N+](=O)[O-])c1)C(=O)N1CCCCC1`, the Potency entry was “inactive” and the cell number change came out at -20.3%.
Regarding `Cc1cc(C)cc(NC(=S)N2CCC(N(C)CC3CCCO3)CC2)c1` (stereo not given), the Potency entry was “inactive” and the cell number change stood at 11.9%.
The corresponding values for `COc1ccc(C(=O)N2CCc3ccc(NC(=O)c4ccccn4)cc3C2)cc1F` are 7.31 µM (active) and 5.43%.
Regarding `COCC(=O)N1CCC(Oc2ccc(C(=O)NCc3cnc(C)cn3)cc2)CC1`, the Potency entry was “inactive” and the cell number change was 0.0828%.
Turning to `CCOc1ccc(OCC)c(S(=O)(=O)NCc2ccccn2)c1`, the Potency result is “inactive” and the cell number change stood at -15.9%.
On to `COCCC(=O)N1CCC(Oc2ccc(C(=O)NCCc3cnn(C)c3)cc2)CC1`, for which the Potency result was “inactive” and the cell number change is 8.02%.
The like results for `Cc1ccc(S(=O)(=O)NNC(=O)C2CCCCC2)cc1` were, in that order, 0.651 µM (active) and 6.31%.
With `O=S(=O)(Nc1cccc(-n2cnnn2)c1)c1ccccc1C(F)(F)F`, the Potency entry is “inactive” and the cell number change was found to be -11%.
Consider `CC(OC(=O)CNC(=O)c1ccc(Cl)cc1)C(=O)NC1CCCCC1C` (stereo not given), for which the cell number change came out at 3.37% and the lipid storage change, negative = inhibition was -18.8% [at 0.0737 µM] (inactive).
Consider `COc1ccc(CNC(=O)[C@H](C)NC(=O)C2CCN(S(=O)(=O)c3ccc(C)cc3)CC2)cc1`, for which the Potency entry was “inactive” and the cell number change came out at -4.43%.
The like results for `O=C(CSC1=NCCS1)N1CCN(c2ccc(Cl)cc2)CC1` were, in that order, “inactive” and 1.49%.
The like results for `Oc1ccc(N=Nc2ccc3ccccc3c2)cc1` were, in that order, “inactive” and -16.8%.
As to `COc1cc(S(=O)(=O)NCc2ccccn2)c(OC)cc1Cl`, the Potency result was “inactive” and the cell number change was 4.19%.
The like results for `COc1ccccc1NC(=O)C1CCCN(S(=O)(=O)c2ccc(-n3cnnn3)cc2)C1` (stereo not given) were, in that order, “inactive” and -7.69%.
The like results for `CSc1nc(-c2ccc(Cl)cc2)c(C#N)c(=O)[nH]1` were, in that order, “inactive” and -0.138%.
On to `O=C(NC1CCN(C(=O)NCc2ccccc2)CC1)c1cccc(F)c1`, for which the Potency was 29.1 µM (active) and the cell number change was 11.7%.
The corresponding values for `COc1ccc(OC)c(/C=C/C(=O)N2C(=O)c3cccc(N)c3C2=O)c1` are 16.4 µM (active) and 10.9%.
The like results for `Fc1ccccc1OCCCCN1CCCCC1` were, in that order, “inactive” and 6.04%.
As to `CC1Sc2ccc(S(=O)(=O)N3CCC(C(=O)Nc4ccc(Cl)cc4)CC3)cc2NC1=O` (stereo not given), the Potency entry is “inactive” and the cell number change was 7.08%.
On to `CN(C)c1cccc(C(=O)NCc2ccccc2Cl)c1`, for which the Potency entry is “inactive”.
Turning to `COc1ccc(N2CCN(C(=O)NC34CC5CC(CC(C5)C3)C4)CC2)cc1`, the Potency entry is “inactive”.
As for `O=C(CCl)N(C/C=C/c1ccccc1)c1ccc2c(c1)OCCO2`, the Potency result was “inactive”.
`COc1ccc(N(CC(=O)NC2CC3CCC2C3)S(=O)(=O)c2ccc(C)cc2)cc1OC` (stereo not given): the Potency entry is “inactive” and the cell number change is 8.82%.
In the case of `CC(C)N(C(=O)c1ccc2nc(-c3ccccc3)c(-c3ccccc3)nc2c1)C(C)C`, the Potency is 1.64 µM (active) and the cell number change is -9.21%.
For `COc1cc(-c2nc(C(=O)NC3CCCCC3)cc3c2[nH]c2ccccc23)cc(OC)c1OC`, the Potency is 13 µM (active) and the cell number change is 13.2%.
The like results for `COc1cc(OC)c(CN2CCCN(C)CC2)cc1Br` were, in that order, “inactive” and 15.5%.
On to `FC(F)(F)c1cccc(-c2ccn3ncnc3n2)c1`, for which the Potency result is “inactive” and the cell number change was found to be 16.1%.
For the compound `COC(=O)c1ccc(CSc2nc3ccc(S(=O)(=O)N4CCOCC4)cc3[nH]2)cc1`, the Potency entry was “inactive” and the cell number change is 1.16%.
With `COc1ccccc1CNC(=O)CN(C)S(=O)(=O)c1ccc2c(c1)c(=O)n(C)c(=O)n2C`, the Potency was 9.2 µM (active).
On to `CCCN(CC(=O)Nc1ccccc1C)C(=O)c1ccc(COc2ccccc2)cc1`, for which the Potency result was “inactive”.
For `CCN(CC)S(=O)(=O)c1ccc(N2CCOCC2)c(NS(=O)(=O)c2ccc(OC)cc2)c1`, the Potency is 20.6 µM (active) and the cell number change is -20.4%.
The corresponding values for `Cc1cc(-c2ccc(C)c(S(=O)(=O)N3CCN(c4ccccn4)CC3)c2)on1` are “inactive” and -26.7%.
With `CC(=O)Nc1cccc(C(=O)Nc2cccc3ncccc23)c1`, the Potency entry is “inactive” and the cell number change was found to be -6.58%.
`CCN(CC)CCNC(=O)c1ccccc1C(=O)c1ncc[nH]1`: the Potency entry is “inactive” and the cell number change came to -16.6%.
The corresponding values for `O=C(NC1CCCCC1)C(c1ccc(F)cc1)N(Cc1ccco1)C(=O)Cn1nnc2ccccc21` (stereo not given) are 16.4 µM (active) and 19.8%.
The corresponding values for `Cc1cccc(C(=O)NCc2nnc(SCC(=O)Nc3nncs3)n2C)c1` are “inactive” and -2.14%.
The corresponding values for `COc1cccc(N2C(=NC(=O)CCc3ccccc3)SC3CS(=O)(=O)CC32)c1` (stereo not given) are “inactive” and -7.96%.
Turning to `CCCn1nc(C(=O)N2CCc3ccccc3C2)c2ccccc2c1=O`, the Potency result was “inactive” and the cell number change was -8.58%.
Consider `O=C(CSc1nc2ccccc2o1)N1N=C(c2cccs2)CC1c1ccc(F)cc1` (stereo not given), for which the Potency entry was “inactive” and the cell number change is -17.4%.
The like results for `COc1ccc(-c2csc3ncn(-c4ccccc4)c(=O)c23)cc1OC` were, in that order, “inactive” and -7.4%.
The like results for `CCOC(=O)c1c(NC(=O)COC(=O)c2cc(OC)c(OC)cc2[N+](=O)[O-])sc(C)c1CC` were, in that order, “inactive” and -0.918%.
The like results for `Cc1cc(NC(=O)CCC(=O)N(CC(=O)NCC2CCCO2)c2ccccc2C)no1` (stereo not given) were, in that order, “inactive” and 5.33%.
On to `CCCn1c(N)c(N(CCOC)C(=O)/C=C/c2ccc(C(=O)OC)cc2)c(=O)[nH]c1=O`, for which the Potency entry was “inactive” and the cell number change is -4.64%.
`CN1C(=O)/C(=C/c2cccc(Cl)c2)Sc2ccc(C(=O)N3CCCC3)cc21`: the Potency entry was “inactive”.
Take `CC(=O)NCC(=O)NC1CCCc2c1cnn2-c1ccc(C(C)(C)C)cc1` (stereo not given): the Potency entry is “inactive”.
On to `CCN(c1ccc(NC(=O)COC(=O)c2ccc(C)c(S(=O)(=O)N3CCOCC3)c2)cc1)C(C)C`, for which the Potency was 23.1 µM (active) and the cell number change stood at -6.95%.
Turning to `Cc1cc(OCC(=O)NNC(=S)NCC2CCCO2)cc(C)c1Cl` (stereo not given), the Potency result was “inactive” and the cell number change was -9.63%.
Regarding `Cc1c(Cl)cccc1NC(=S)N1CCC(N(C)CC2CCCO2)CC1` (stereo not given), the Potency result is “inactive” and the cell number change is 7.58%.
The corresponding values for `O=C(CN1CCCC1)N1c2ccccc2C=Cc2ccccc21` are “inactive” and -13.2%.
On to `CCn1c2ccccc2c2nc3cc(C(=O)O)ccc3nc21`, for which the Potency is 0.58 µM (active) and the cell number change is -24.2%.
For the compound `COc1ccc(NS(=O)(=O)c2ccc3c(c2)oc(=O)n3C)cc1Cl`, the Potency result is “inactive” and the cell number change was 10.6%.
The corresponding values for `Cc1nc(C)c(-c2csc(Nc3cccc(O)c3)n2)s1` are “inactive” and -15.3%.
As to `O=C(CCN1C(=O)/C(=C/c2ccccc2)SC1=S)Nc1ccccn1`, the Potency entry is “inactive” and the cell number change turned out to be -0.917%.
On to `c1ccc(N2CC[N+]3(CCCC3)CC2)nc1`, for which the Potency entry was “inactive” and the cell number change stood at 0.943%.
Consider `C/C(CC(=O)Nc1cccc(C(F)(F)F)c1)=N\NC(=O)c1ccncc1`, for which the Potency is 4.61 µM (active) and the cell number change was -7.89%.
The like results for `COc1ccccc1NC(=O)CCCNC(=O)Cn1cnc2sc(C)c(C)c2c1=O` were, in that order, “inactive” and 9.46%.
Take `O=c1[nH]cnc2c1cnn2Cc1ccccc1Cl`: the Potency entry was “inactive”.
In the case of `COCC(C)NS(=O)(=O)c1ccc(C(=O)NCCCn2ccc3ccccc32)cc1` (stereo not given), the Potency entry is “inactive” and the cell number change was -2.38%.
Consider `Cc1ccc(NC(=O)CC(C)CC2=NS(=O)(=O)c3ccccc3N2)cc1` (stereo not given), for which the Potency result was “inactive” and the cell number change is 4.79%.
On to `Nc1nc(SCc2nnc(SCC(=O)O)n2-c2ccccc2)nc2sc3c(c12)CCCC3`, for which the Potency is 23.1 µM (active) and the cell number change was found to be 3.22%.
For the compound `CNC(=O)NNC(=O)c1onc(-c2c(Cl)cccc2Cl)c1C(=O)OC`, the Potency entry is “inactive” and the cell number change was 19.9%.
With `Cc1ccc2cccc(Oc3nnnn3-c3ccccc3)c2n1`, the Potency result is “inactive” and the cell number change was 10.6%.
The corresponding values for `COc1cccc(CNC(=O)CCl)c1` are “inactive” and 5.99%.
The corresponding values for `Cc1nn(CC#N)c(=O)n1-c1ccccc1` are “inactive” and 5.19%.
In the case of `CCc1ccc(-c2cc(C)no2)cc1S(=O)(=O)NCc1ccccc1OC`, the Potency result was “inactive” and the cell number change was 2.29%.
Turning to `COc1ccccc1CNC(=O)C1CCCN(S(=O)(=O)c2cnc[nH]2)C1` (stereo not given), the Potency entry was “inactive” and the cell number change was 23%.
As for `O=S(=O)(NC(=NCc1ccccc1)c1ccccc1)c1ccc(Br)cc1`, the Potency result was “inactive” and the cell number change was 2.37%.
The corresponding values for `Cc1ccc(SCc2nc3ccccc3n2CC(=O)Nc2ccc(Cl)cc2)cc1` are 11.6 µM (active) and -17.3%.
As for `O=C(c1ccccc1)N1CN2CN(C(=O)c3ccccc3)CC([N+](=O)[O-])(C2)C1`, the Potency entry was “inactive” and the cell number change came to 6.5%.
The like results for `O=C(NCCO)c1cccc(Cl)c1` were, in that order, 25.9 µM (active) and -4.89%.
As to `CC(C)(C)NC(=O)CCc1nnc(Cc2c[nH]c3ccccc23)o1`, the Potency entry is “inactive” and the cell number change was -0.239%.
For the compound `Cc1ccc(-n2c(SCc3cn4ccsc4n3)nc3ccccc3c2=O)cc1`, the Potency result is “inactive” and the cell number change was -7.5%.
The corresponding values for `COc1ccc(NC(=O)CC2C(=O)NC3CCCCC3N2C(=O)c2ccc(F)cc2)cc1` (stereo not given) are “inactive” and 6.58%.
On to `CCCOC(=O)Cn1c(=O)c2cc3c(=O)n(CC(=O)OCCC)c(=O)c3cc2c1=O`, for which the Potency entry is “inactive” and the cell number change stood at -10.2%.
The corresponding values for `O=C(O)c1ccc(N2N=C(c3ccccc3)CC2c2ccccc2)cc1` (stereo not given) are “inactive” and -6.08%.
The corresponding values for `O=C(NCCC1=CCCCC1)c1ccc(-n2cncn2)c([N+](=O)[O-])c1` are “inactive” and -27%.
As for `Cc1c(Cl)cccc1NC(=O)CCCCCN1C(=O)CCC1=O`, the Potency entry was “inactive”.
With `CSc1ccc(/C=C/C(=O)c2ccc(NC(C)=O)cc2)cc1`, the Potency result was “inactive”.
Same read-out and setting: to `CCc1ccc(NC(=O)C2=CC(c3cccs3)=NS(=O)(=O)N2C)cc1` belongs 20.6 µM (active).
Regarding `COc1ccc(NC(=O)Cc2ccc(C)c(C)c2)cc1Cl`, the Potency result was “inactive” and the cell number change is -32.8%.
